Results: ChEMBL document CHEMBL1157539, “Thousands of chemical starting points for antimalarial lead identification” (Nature, 2010)

Test system: HepG2
Test: GSK_TCMDC: Percent inhibition of human HepG2 cell line. Test compounds present at 10uM.
Format: functional

Question: For `CCCC(=O)Nc1ccc(OCCCCN(Cc2ccccc2C(F)(F)F)c2ccc(C(F)(F)F)c(C#N)c2)cc1`, which Inhibition is on record?
Answer: 6%

Question: How did the Inhibition turn out when `O=C(/C=C/C=C/c1ccc(Cl)c(Cl)c1)NCCCCCN1CCCC2CCCCC21` (stereo not given) was run?
Answer: 41%

Question: How did the Inhibition turn out when `COc1ccccc1N1CCN(CCCCNC(=O)c2ccc(NC(=O)c3cc4ccccc4o3)cc2)CC1` was run?
Answer: 9%

Question: Which Inhibition does the source give for `COc1ccc(-c2cccc(NC(=O)c3cccc(C#N)c3)c2)cc1CN(C)CCO.O=C(O)C(F)(F)F` here?
Answer: 28%

Question: With `COc1ccc(-c2cc(C(=O)N3CCc4ccccc43)c3ccccc3n2)cc1OC` as the molecule, how does the Inhibition read?
Answer: 5%

Question: How did the Inhibition turn out when `CCCNCc1ccc(-c2ccc(CN(C(=O)c3nn(-c4ccccc4)nc3C)C3CC3)cc2)nc1.O=C(O)C(F)(F)F` was run?
Answer: 23%

Question: How did the Inhibition turn out when `CC(=O)Nc1nc(C(=O)Nc2cccc(-c3ccc(-c4nc5cc(F)ccc5[nH]4)cc3)c2)cs1` was run?
Answer: 54%

Question: Which Inhibition does the source give for `CCc1nc2nc(C)cc(Nc3cc(C)cc(C)c3)n2n1` here?
Answer: 21%

Question: How did the Inhibition turn out when `Cc1ccn2c(N(Cc3ccccc3)C(=O)c3ccc(Cl)c(Cl)c3)c(-c3ccccc3)nc2c1` was run?
Answer: 0%

Question: How did the Inhibition turn out when `Cn1cnc2nc(NCCc3ccccc3)nc(NCc3cccc4ccccc34)c21` was run?
Answer: 16%

Question: `Cc1cc(N/N=C/c2ccccc2[N+](=O)[O-])c2cc(F)ccc2n1` was tested. Which Inhibition did it give?
Answer: 18%

Question: `Cc1cc(OCCCn2ccnc2)ccc1-c1csc(/N=C(\N)NCc2ccccc2)n1` was tested. Which Inhibition did it give?
Answer: 26%

Question: `CC(C)Cc1cn(-c2nc(-c3nc4ccccc4[nH]3)cs2)c2cc(Cl)ccc12.Cl` was tested. Which Inhibition did it give?
Answer: 9%

Question: Which Inhibition does the source give for `Cc1cc(CNC(c2ccccc2)C2CCC2)cc(C)c1O` (stereo not given) here?
Answer: 78%

Question: For `Cl.O=C1CSc2ccc(CNC3CCN(CCc4c(F)cnc5ccc(F)cc45)CC3)nc2N1`, which Inhibition is on record?
Answer: 13%

Question: Which Inhibition does the source give for `O=S(=O)(c1ccccc1)C1CC1` here?
Answer: 0%

Question: `Br.COc1cccc(OC)c1OCCCON1C(=N)N=C(N)NC1(C)C` was tested. Which Inhibition did it give?
Answer: 53%

Question: With `Cc1cc(C)n2nc(C(=O)Nc3cc(C(F)(F)F)ccc3N3CCOCC3)nc2n1` as the molecule, how does the Inhibition read?
Answer: 2%

Question: How did the Inhibition turn out when `O=C(Nc1ccc([N+](=O)[O-])cc1Br)c1cc2ccccc2nc1Cl` was run?
Answer: 0%

Question: For `O=C(/C=C/c1ccc(Cl)cc1)NCCCCCN1CCCC(C(=O)Nc2cccc(Cl)c2)C1` (stereo not given), which Inhibition is on record?
Answer: 21%

Question: `CC1(C)N=C(N)N=C(N)N1c1ccc2ccccc2c1.Cl` was tested. Which Inhibition did it give?
Answer: 48%

Question: For `C=CCc1ccccc1OCC(O)CN(C1CCCCC1)C1CCCCC1.Cl` (stereo not given), which Inhibition is on record?
Answer: 50%

Question: With `Cc1ccc2[nH]c(-c3ccccc3N)cc2c1` as the molecule, how does the Inhibition read?
Answer: 11%

Question: Which Inhibition does the source give for `Br.CC1(C)NC(N)=NC(=N)N1OCCCc1ccc(Cl)cc1Cl` here?
Answer: 54%

Question: How did the Inhibition turn out when `COc1cccc(CNc2noc(-c3c(-c4ccccc4)noc3C)n2)c1OC` was run?
Answer: 0%

Question: How did the Inhibition turn out when `CCOC(=O)C(NC(=O)Cc1ccccc1)C(C)C` (stereo not given) was run?
Answer: 39%

Question: With `O=C(O)c1ccc(-c2c[nH]c3ncc(-c4ccc(Cl)cc4)cc23)cc1` as the molecule, how does the Inhibition read?
Answer: 39%

Question: With `COc1ccc2c(c1)nc(CNC(=N)N)n2Cc1ccc(Cl)cc1.Cl` as the molecule, how does the Inhibition read?
Answer: 12%

Question: `CC(C)(c1ccccc1)c1ccc(O)c(CN2CCOCC2)c1` was tested. Which Inhibition did it give?
Answer: 0%

Question: How did the Inhibition turn out when `Cc1ccccc1C1CCN(c2ccc(NC(=O)c3ccc(Cl)nc3)cc2)CC1.O=C(O)C(F)(F)F` was run?
Answer: 43%

Question: With `CCc1nc(N)nc(N)c1-c1ccc(F)c(F)c1` as the molecule, how does the Inhibition read?
Answer: 58%

Question: `O=C(Nc1ccc(OC2CCN(Cc3ccsc3)C2)c(Cl)c1)c1ccc(F)cc1.O=C(O)C(F)(F)F` (stereo not given) was tested. Which Inhibition did it give?
Answer: 0%

Question: With `COc1cc2c(cc1C(F)(F)F)N(C(=O)Nc1cc(Br)cc(-c3cccnc3)c1)CC2` as the molecule, how does the Inhibition read?
Answer: 8%

Question: How did the Inhibition turn out when `COCCOc1nc(N)nc2ncc(Cc3cc(OC)ccc3OC)c(C)c12` was run?
Answer: 61%

Question: With `COc1ccc(-c2ccc(NC(=O)c3ccc(F)cc3)cc2)cc1CNC(C)C.O=C(O)C(F)(F)F` as the molecule, how does the Inhibition read?
Answer: 24%

Question: For `O=C1C(=Cc2c(O)ccc3ccccc23)SC(=NCc2ccccc2)N1Cc1ccccc1`, which Inhibition is on record?
Answer: 0%

Question: How did the Inhibition turn out when `Cl.NC1=NC2(CCCC2)N(c2ccc(Cl)cc2)C(N)=N1` was run?
Answer: 0%

Question: How did the Inhibition turn out when `CC1CCCN(Cc2cc(Cl)cc(Cl)c2O)C1` (stereo not given) was run?
Answer: 22%

Question: `COc1ccc(-c2ccc(NC(=O)c3cccc(C#N)c3)cc2)cc1CN(C)C.O=C(O)C(F)(F)F` was tested. Which Inhibition did it give?
Answer: 11%

Question: For `COc1ccc2nccc(NC(=O)C3(O)CCC(NCc4ncc5c(c4Cl)OCCO5)CC3)c2n1.Cl` (stereo not given), which Inhibition is on record?
Answer: 21%
